# From PubChem BioAssay (Tox21)
# Results filed as inconclusive are left out. Entries that show only a call come without a potency. Values without a mark were called inactive. The source made the active and inactive calls. Calls come from the whole dose curve; as a rule, active = well fitted cell-killing curve with a large enough effect in the repeat runs; inconclusive = weak or mixed curves, or effect the other way; inactive = flat fitted curve, though single readings scatter.
# Assay: Nuclear factor erythroid 2-related factor 2/antioxidant responsive element (Nrf2/ARE) small molecule agonists: qHTS cell viability counter screen in human keratinocytes (AID 1919968); note: nearly all actives have a fitted effect of over 55% in size
# Conditions: KeratinoSens HaCaT ARE cells viability, CellTiter-Fluor, 24 h; series mostly up to 92.4 µM
# From the text: U.S. Tox21 Program National Center for Advancing Translational Sciences [NCATS] Division of Preclinical Innovation [DPI] U.S. Environmental Protection Agency [EPA] National Institutes of Environmental Health Sciences [NIEHS] National Toxicology Program [NTP] U.S. Food and Drug Administration [FDA] Tox21 Assay Overview: Oxidative stress has been implicated in the pathogenesis of a variety of diseases ranging from cancer to neurodegeneration. The antioxidant response element (ARE) signaling pathway plays an important role in the amelioration of oxidative stress. The KeratinoSens (Givaudan, Switzerland) is an in vitro test method which quantifies luciferase induction as a measure of activation of Keap1-Nrf2-antioxidationt/electrophile response element (ARE) dependant pathway in HaCaT human keratinocytes stably transfected with a selectable plasmid. The KeratinoSens assay is a cell-based assay with a reporter cell line to detect potential skin sensitizers by their ability to induce the Nrf2/ARE-response. The activation of the report gene under culture conditions can be detected by ONE-Glo Luciferase Assay System (Promega, Madison, WI). This cell line has been used to screen the Tox21 10K compound library to identify agonists that induce oxidative stress. The cytotoxicity of the Tox21 compound library against the KS-ARE cell line was tested in parallel by measuring the cell viability using CellTiter- Fluor assay system (Promega, Madison, WI) in the same wells.
# Tox21 Assay Protocol Summary: HaCaT derived cell line KeratinoSens were dispensed at 1,500 cells/5uL/well in 1536-well white wall/solid bottom plates using a Multidrop Combi (ThermoFisher Scientific, Waltham, MA) dispenser. After the assay plates were incubated at 37 C/5% CO2 for 5 h, 23 nL of compounds dissolved in DMSO, positive controls or DMSO only was transferred to the assay plate by a pintool workstation (Kalypsys, San Diego, CA). The plates were incubated at 37 C/5% CO2 for 23 h, followed by addition of 1uL/well of CellTiter-Fluor reagent into the assay plates using a Flying Reagent Dispenser (Aurora Discovery, San Diego, CA) for cell viability readout that measures cytotoxicity. After 1 h incubation at 37 C/5% CO2 the fluorescence intensity was measured using a ViewLux (PerkinElmer, Shelton, CT) plate reader.
# Potency is the fitted concentration of half-maximal effect.
SMILES,Potency,"activity change, negative = cytotoxicity"
BrCCCCCBr,inactive,–
CN1CCN(c2cc3c(cc2F)c(=O)c(C(=O)O)cn3-c2ccc(F)cc2)CC1,1.88 µM (active),–
BrC(Br)C(Br)Br,inactive,–
CCOC(=O)CC,inactive,–
O=C(O)CNCC(=O)O,–,0.812% [at 8.39 µM]
Cc1ccc2c(c1)c1c3n2CCNC3CCC1 (stereo not given),inactive,–
CCCS(=O)c1ccc2nc(NC(=O)OC)[nH]c2c1 (stereo not given),inactive,–
Nc1nc2c(ncn2COC(CO)CO)c(=O)[nH]1,inactive,–
CC(C=O)Cc1ccc(C(C)C)cc1 (stereo not given),inactive,–
COc1cc2c(cc1OC)C(=O)C(CC1CCN(Cc3ccccc3)CC1)C2 (stereo not given),inactive,–
CCCC(=O)OC(=O)CCC,inactive,–
CCC(C)C(=O)OC (stereo not given),inactive,–
CCOC(=O)CC(C)O (stereo not given),inactive,–
NCCS,inactive,–
CN[C@@H]1[C@H](O)[C@H](NC)[C@H]2O[C@@]3(O)C(=O)C[C@@H](C)O[C@H]3O[C@@H]2[C@H]1O,inactive,–
CCCCCC(=O)OCC,inactive,–
CCOC(=O)C1=C(C)NC(C)=C(C(=O)OC)C1c1cccc([N+](=O)[O-])c1 (stereo not given),inactive,–
Cc1cc(SC2=C(O)C[C@@](CCc3ccc(N)cc3)(C(C)C)OC2=O)c(C(C)(C)C)cc1CO,inactive,–
N=C1C=CC(=C(c2ccc(N)cc2)c2ccc(N)cc2)C=C1,27.3 µM (active),–
NC(N)=NC(=O)Cc1c(Cl)cccc1Cl,inactive,–

SMILES,Potency,"activity change, negative = cytotoxicity"
Cn1c(=O)[nH]c2ncn(C)c2c1=O,inactive,–
O=C(CCCN1CCC(O)(c2ccc(Br)cc2)CC1)c1ccc(F)cc1,inactive,–
CCOC(=O)c1ncn2c1CN(C)C(=O)c1cc(F)ccc1-2,inactive,–
CC(N)C12CC3CC(CC(C3)C1)C2 (stereo not given),inactive,–
O=C1OCCN1/N=C/c1ccc([N+](=O)[O-])o1,inactive,–
CC(C)(C)C(=O)/C=C/c1ccc(Cl)cc1,inactive,–
CN(Cc1cc(Br)cc(Br)c1N)C1CCCCC1,16.8 µM (active),–
CCCCN(CCCC)C(=O)N(CCCC)CCCC,inactive,–
O=C1CCCN1CCO,inactive,–
C=C[Si](C)(C)Cl,–,-0.368% [at 8.39 µM]
C=CC/C=C/C,inactive,–
COc1ccc2nc(NC(=O)Nc3ccccc3)sc2c1,inactive,–
CCCCNc1ccc(NCCCC)c2c1C(=O)c1ccccc1C2=O,–,-4.75% [at 19 µM]
Cc1occc(=O)c1OC(=O)C(C)C,inactive,–
CCOC(=O)CS,inactive,–
CC(=O)Nc1ccc(S(=O)(=O)Nc2cc(C)on2)cc1,inactive,–
NC(=O)NS(=O)(=O)c1ccc(N)cc1,inactive,–
CCO[Si](CC)(OCC)OCC,inactive,–
O=S(=O)(c1ccccc1)c1ccc(Cl)cc1,inactive,–
CCc1nnc(NS(=O)(=O)c2ccc(N)cc2)s1,inactive,–
